Measurements: PubChem BioAssay (NCI)
About 83,000 compounds went through this panel and 20% of them were active in at least one assay; those are over-represented in the sample as a whole.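 Cells were grown in 96-well plates and exposed to the test compound at a single concentration for 48 hours; results are reported as percent growth, with values below 10 considered active.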 A number with no mark means an inactive call. The source made the active and inactive calls.

tested on: SN12C renal; assay: NCI-60 one-dose screen, 48 h (100 = growth as untreated, 0 = no growth, -100 = all killed); conditions: 10 µM unless noted

**Q.** How did the growth turn out when `O=C(c1ccccc1)C1OC1C(=O)c1ccccc1` (stereo unspecified) was run?
**A.** Its growth is 28.2%.

**Q.** For `CC(C)=CC[C@@H]1CC2(CC=C(C)C)C(=O)C(OC3(C(=O)c4ccccc4)C(=O)C4(CC=C(C)C)C[C@@H](CC=C(C)C)C(C)(C)C(CC=C(C)C)(C4=O)C3=O)(C(=O)c3ccccc3)C(=O)C(CC=C(C)C)(C2=O)C1(C)C` (stereo partly specified), which growth is on record?
**A.** The growth was -17.9% (active).

**Q.** How did the growth turn out when `CCCCc1nc(Cl)c(C2CC(c3ccc(S(N)(=O)=O)cc3)=NN2c2ccc(C#N)cc2)[nH]1` (stereo unspecified) was run?
**A.** Its growth is 83%.

**Q.** How did the growth turn out when `COc1cc(Cl)cc(-c2nn(C(=O)NCCN3CCOCC3)cc2-c2ccncc2)c1` was run?
**A.** Its growth is 75.3%.

**Q.** Which growth does the source give for `O=[N+]([O-])c1ccc(N=Nc2c(NNc3ccc([N+](=O)[O-])cn3)cc(S(=O)(=O)O)c3ccccc23)nc1` here?
**A.** Its growth is 81.5%.

**Q.** `NC(=S)N1N=C(c2ccc(Cl)cc2)CC1c1cc2ccccc2[nH]c1=O` (stereo unspecified) was tested. Which growth did it give?
**A.** Its growth is 104%.

**Q.** For `NC(=O)N/N=C\c1ccc([N+](=O)[O-])o1`, which growth is on record?
**A.** Its growth is 104%.

**Q.** `Cc1cc(N)cc(C)c1-c1c(Br)cc(N)cc1Br` was tested. Which growth did it give?
**A.** The growth was 47.9%.

**Q.** Which growth does the source give for `O=C1CCCN1C1CCN2CCCc3cccc1c32` (stereo unspecified) here?
**A.** The growth was 104%.

**Q.** How did the growth turn out when `CCCCCCCCCCCCCCCC1=NCCN1` was run?
**A.** The growth was -51.6% (active).

**Q.** With `C=CCCCCOc1cccc(/C=C2\N=C3SCCCN3C2=O)c1` as the compound, how does the growth read?
**A.** The growth was 89.8%.

**Q.** For `CC(CN1CCN(CC(C)Nc2ccnc3cc(Cl)ccc23)CC1)Nc1ccnc2cc(Cl)ccc12` (stereo unspecified), which growth is on record?
**A.** The growth was 57.7%.

**Q.** `CCN1CCN(Cc2ccc(NC(=O)Nc3ccc(-n4ccc5c(NC(=O)c6ccccc6)nccc54)cc3)cc2C(F)(F)F)CC1` was tested. Which growth did it give?
**A.** The growth was 58.3%.

**Q.** For `N/C(=N\OC(=O)c1ccccc1)C(Cc1ccccc1)C(=O)NOC(=O)c1ccccc1` (stereo unspecified), which growth is on record?
**A.** Its growth is 68.8%.

**Q.** Which growth does the source give for `C=CCN(CC#N)CC=C` here?
**A.** The growth was 102%.

**Q.** With `CCSc1cnnc2ccccc12` as the compound, how does the growth read?
**A.** The growth was 103%.

**Q.** `CCN1C(=O)N(CC)C2C1NN=c1s/c(=C\c3ccc(Br)cc3)c(=O)n12` (stereo unspecified) was tested. Which growth did it give?
**A.** Its growth is 33.9%.

**Q.** How did the growth turn out when `OC(COCc1ccccc1)COCc1ccccc1` was run?
**A.** Its growth is 104%.

**Q.** How did the growth turn out when `N#CCCn1cnc2c(N)ncnc21` was run?
**A.** Its growth is 94.2%.

**Q.** With `CCOC(=O)Nc1ccc2nc(Sc3ccc(Cl)cc3)sc2c1` as the compound, how does the growth read?
**A.** The growth was 40.4%.

**Q.** How did the growth turn out when `O=C(O)CSc1ccc(NCc2oc(CO)cc(=O)c2O)cc1` was run?
**A.** Its growth is 98.2%.

**Q.** `COc1cccc(N2CCN(c3ncnc4cc[nH]c34)CC2)c1` was tested. Which growth did it give?
**A.** Its growth is 85.5%.

**Q.** For `CCCCc1nc(Cl)c(C2CC(c3ccc(S(N)(=O)=O)cc3)=NN2c2cc(Cl)cc(Cl)c2)[nH]1` (stereo unspecified), which growth is on record?
**A.** Its growth is 48.6%.

**Q.** How did the growth turn out when `CS(=O)(=O)c1ccc(Cl)c([N+](=O)[O-])c1` was run?
**A.** The growth was 107%.

**Q.** How did the growth turn out when `CC(C)CC(=O)C(CCc1ccccn1)C(C)C` (stereo unspecified) was run?
**A.** Its growth is 107%.

**Q.** With `CC(C)c1ccc(-c2cnc3nonc3n2)cc1` as the compound, how does the growth read?
**A.** Its growth is 26.2%.

**Q.** With `Cc1ccc(Nc2cc(Cl)c([N+](=O)[O-])cc2[N+](=O)[O-])cc1` as the compound, how does the growth read?
**A.** Its growth is 24.6%.

**Q.** For `COc1cc2c(=O)n(CCCN(C)C)c3c4cc[nH]c4ncc3c2cc1OC`, which growth is on record?
**A.** The growth was 33.9%.

**Q.** For `COc1cc(C2CC(c3ccc(C)cc3)=NN2C=O)ccc1Oc1nc2c(c(=O)n(C)c(=O)n2C)n1C` (stereo unspecified), which growth is on record?
**A.** The growth was 52.4%.

**Q.** Which growth does the source give for `CC(C)CCSc1nc(-c2ccc(F)cc2)c(C#N)c(N2CCCCC2)n1` here?
**A.** The growth was 107%.

**Q.** `FC(F)(F)c1nn[nH]n1` was tested. Which growth did it give?
**A.** Its growth is 105%.

**Q.** `CCN(CC)CCNC(=O)n1cc(-c2ccncc2)c(-c2cc(Cl)cc(OC)c2)n1` was tested. Which growth did it give?
**A.** The growth was 70.2%.

**Q.** `CS(=O)(=O)c1ccc(C(=O)Nc2ccc(Cl)c(-c3ccccn3)c2)c(Cl)c1` was tested. Which growth did it give?
**A.** Its growth is 28.2%.

**Q.** Which growth does the source give for `CCOC(=O)c1cc(N)nc2ccccc12` here?
**A.** The growth was 109%.

**Q.** Which growth does the source give for `CCCCCCCOc1cccc(/C=C2\N=C3SCCCN3C2=O)c1` here?
**A.** The growth was 94.1%.

**Q.** For `Cn1cnc([N+](=O)[O-])c1S(=O)(=O)Oc1ccccc1`, which growth is on record?
**A.** Its growth is 99.2%.

**Q.** How did the growth turn out when `Cc1c(C(=O)CCl)c(=O)n(-c2ccccc2)n1C` was run?
**A.** The growth was 86%.

**Q.** How did the growth turn out when `CCN(CC)c1cc(C)c(Cc2c(OC)ccc3ccccc23)cc1C` was run?
**A.** The growth was 91.2%.

tested on: UO-31 renal; assay: as above; conditions: 10 µM unless noted

**Q.** With `O=C(c1ccccc1)C1OC1C(=O)c1ccccc1` (stereo unspecified) as the compound, how does the growth read?
**A.** The growth was 60.1%.

**Q.** For `CC(C)=CC[C@@H]1CC2(CC=C(C)C)C(=O)C(OC3(C(=O)c4ccccc4)C(=O)C4(CC=C(C)C)C[C@@H](CC=C(C)C)C(C)(C)C(CC=C(C)C)(C4=O)C3=O)(C(=O)c3ccccc3)C(=O)C(CC=C(C)C)(C2=O)C1(C)C` (stereo partly specified), which growth is on record?
**A.** Its growth is -7.33% (active).

**Q.** Which growth does the source give for `CCCCc1nc(Cl)c(C2CC(c3ccc(S(N)(=O)=O)cc3)=NN2c2ccc(C#N)cc2)[nH]1` (stereo unspecified) here?
**A.** Its growth is 70.5%.

**Q.** With `COc1cc(Cl)cc(-c2nn(C(=O)NCCN3CCOCC3)cc2-c2ccncc2)c1` as the compound, how does the growth read?
**A.** The growth was 56.9%.

**Q.** Which growth does the source give for `O=[N+]([O-])c1ccc(N=Nc2c(NNc3ccc([N+](=O)[O-])cn3)cc(S(=O)(=O)O)c3ccccc23)nc1` here?
**A.** Its growth is 52.1%.

**Q.** For `NC(=S)N1N=C(c2ccc(Cl)cc2)CC1c1cc2ccccc2[nH]c1=O` (stereo unspecified), which growth is on record?
**A.** Its growth is 82.7%.

**Q.** `NC(=O)N/N=C\c1ccc([N+](=O)[O-])o1` was tested. Which growth did it give?
**A.** The growth was 85.2%.

**Q.** `Cc1cc(N)cc(C)c1-c1c(Br)cc(N)cc1Br` was tested. Which growth did it give?
**A.** Its growth is 36.1%.

**Q.** How did the growth turn out when `O=C1CCCN1C1CCN2CCCc3cccc1c32` (stereo unspecified) was run?
**A.** The growth was 81.3%.

**Q.** How did the growth turn out when `CCCCCCCCCCCCCCCC1=NCCN1` was run?
**A.** The growth was 64.5%.

**Q.** `C=CCCCCOc1cccc(/C=C2\N=C3SCCCN3C2=O)c1` was tested. Which growth did it give?
**A.** The growth was 76.6%.

**Q.** With `CC(CN1CCN(CC(C)Nc2ccnc3cc(Cl)ccc23)CC1)Nc1ccnc2cc(Cl)ccc12` (stereo unspecified) as the compound, how does the growth read?
**A.** The growth was -49.5% (active).

**Q.** `CCN1CCN(Cc2ccc(NC(=O)Nc3ccc(-n4ccc5c(NC(=O)c6ccccc6)nccc54)cc3)cc2C(F)(F)F)CC1` was tested. Which growth did it give?
**A.** Its growth is -48.6% (active).

**Q.** Which growth does the source give for `N/C(=N\OC(=O)c1ccccc1)C(Cc1ccccc1)C(=O)NOC(=O)c1ccccc1` (stereo unspecified) here?
**A.** The growth was -59.5% (active).

**Q.** Which growth does the source give for `C=CCN(CC#N)CC=C` here?
**A.** Its growth is 92.4%.

**Q.** With `CCSc1cnnc2ccccc12` as the compound, how does the growth read?
**A.** The growth was 94.3%.

**Q.** Which growth does the source give for `CCN1C(=O)N(CC)C2C1NN=c1s/c(=C\c3ccc(Br)cc3)c(=O)n12` (stereo unspecified) here?
**A.** Its growth is 35.4%.

**Q.** With `OC(COCc1ccccc1)COCc1ccccc1` as the compound, how does the growth read?
**A.** The growth was 91.6%.

**Q.** Which growth does the source give for `N#CCCn1cnc2c(N)ncnc21` here?
**A.** Its growth is 116%.

**Q.** With `CCOC(=O)Nc1ccc2nc(Sc3ccc(Cl)cc3)sc2c1` as the compound, how does the growth read?
**A.** Its growth is 43.9%.

**Q.** How did the growth turn out when `O=C(O)CSc1ccc(NCc2oc(CO)cc(=O)c2O)cc1` was run?
**A.** Its growth is 80%.

**Q.** How did the growth turn out when `COc1cccc(N2CCN(c3ncnc4cc[nH]c34)CC2)c1` was run?
**A.** Its growth is 65%.

**Q.** How did the growth turn out when `CCCCc1nc(Cl)c(C2CC(c3ccc(S(N)(=O)=O)cc3)=NN2c2cc(Cl)cc(Cl)c2)[nH]1` (stereo unspecified) was run?
**A.** Its growth is 58.3%.

**Q.** Which growth does the source give for `CS(=O)(=O)c1ccc(Cl)c([N+](=O)[O-])c1` here?
**A.** The growth was 5.92% (active).

**Q.** Which growth does the source give for `CC(C)CC(=O)C(CCc1ccccn1)C(C)C` (stereo unspecified) here?
**A.** The growth was 103%.

**Q.** With `CC(C)c1ccc(-c2cnc3nonc3n2)cc1` as the compound, how does the growth read?
**A.** The growth was 41.3%.

**Q.** Which growth does the source give for `Cc1ccc(Nc2cc(Cl)c([N+](=O)[O-])cc2[N+](=O)[O-])cc1` here?
**A.** Its growth is 77.7%.

**Q.** With `COc1cc2c(=O)n(CCCN(C)C)c3c4cc[nH]c4ncc3c2cc1OC` as the compound, how does the growth read?
**A.** The growth was 34.1%.

**Q.** With `COc1cc(C2CC(c3ccc(C)cc3)=NN2C=O)ccc1Oc1nc2c(c(=O)n(C)c(=O)n2C)n1C` (stereo unspecified) as the compound, how does the growth read?
**A.** Its growth is 63.1%.

**Q.** How did the growth turn out when `CC(C)CCSc1nc(-c2ccc(F)cc2)c(C#N)c(N2CCCCC2)n1` was run?
**A.** Its growth is 80.4%.

**Q.** With `FC(F)(F)c1nn[nH]n1` as the compound, how does the growth read?
**A.** The growth was 99.1%.

**Q.** How did the growth turn out when `CCN(CC)CCNC(=O)n1cc(-c2ccncc2)c(-c2cc(Cl)cc(OC)c2)n1` was run?
**A.** Its growth is 43.8%.

**Q.** For `CS(=O)(=O)c1ccc(C(=O)Nc2ccc(Cl)c(-c3ccccn3)c2)c(Cl)c1`, which growth is on record?
**A.** Its growth is 24.6%.

**Q.** For `CCOC(=O)c1cc(N)nc2ccccc12`, which growth is on record?
**A.** The growth was 103%.

**Q.** `CCCCCCCOc1cccc(/C=C2\N=C3SCCCN3C2=O)c1` was tested. Which growth did it give?
**A.** The growth was 78.7%.

**Q.** With `Cn1cnc([N+](=O)[O-])c1S(=O)(=O)Oc1ccccc1` as the compound, how does the growth read?
**A.** Its growth is 75.1%.

**Q.** `Cc1c(C(=O)CCl)c(=O)n(-c2ccccc2)n1C` was tested. Which growth did it give?
**A.** The growth was 64.2%.

**Q.** Which growth does the source give for `CCN(CC)c1cc(C)c(Cc2c(OC)ccc3ccccc23)cc1C` here?
**A.** Its growth is 73.1%.
